This is part of a sample that, as a whole, favours compounds with a hit. Of some 83,000 tested, about 20% had one in any assay.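 For each line, cells grew in 96-well plates with the test compound present at a single concentration for 48 hours.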 Unmarked numbers belong to inactive results. Active and inactive are the calls of the source. How the source made its calls: active means growth percent below 10; inactive means the rest.
Test system: HL-60(TB) leukemia
Experiment: NCI-60 one-dose screen, 48 h (100 = growth as untreated, 0 = no growth, -100 = all killed)
Details: 10 µM unless noted

**Q.** `Cc1cc(C2(c3cc(C)c(OCC(O)CNc4c(C)n(C)n(-c5ccccc5)c4=O)cc3C(C)C)OC(=O)c3ccccc32)c(C(C)C)cc1OCC(O)CNc1c(C)n(C)n(-c2ccccc2)c1=O` (stereo not given) was tested. Which growth did it give?
**A.** Its growth is 0.434% (active).

**Q.** With `CC(=O)Nc1ccc(-c2cn(-c3cccc(C(=O)Nc4ccc(F)c(C(F)(F)F)c4)c3)nn2)cn1` as the molecule, how does the growth read?
**A.** Its growth is 62.8%.

**Q.** `CC(Nc1ncnc2ccc(-c3ccc4oc(N)nc4c3)cc12)c1ccccc1` (stereo not given) was tested. Which growth did it give?
**A.** Its growth is -71.4% (active).

**Q.** Which growth does the source give for `CC(=O)Nc1ccc(-c2cn(-c3cccc(C(=O)Nc4cc(CN5CCOCC5)cc(C(F)(F)F)c4)c3)nn2)cn1` here?
**A.** Its growth is -54.3% (active).

**Q.** How did the growth turn out when `Fc1ccc(F)c(CNc2nc(SCCN3CCOCC3)nc3c2cnn3CC(Cl)c2ccc(Br)cc2)c1` (stereo not given) was run?
**A.** The growth was -12.3% (active).

**Q.** For `CC1CC(c2ccc(N(C)C)cc2)=NN1c1nc(O)c(C2=c3cc(Br)ccc3=NC2=O)s1` (stereo not given), which growth is on record?
**A.** The growth was 68.7%.

**Q.** `CN(C)CCn1c2ccccc2c2nc3cc4ccccc4cc3nc21` was tested. Which growth did it give?
**A.** The growth was -51.2% (active).

**Q.** `O=C(c1ccc(Cl)cc1)C1[C@H](c2ccccc2Cl)[C@@H](c2ccccc2)NC12C(=O)Nc1ccc(Br)cc12` (stereo not given in full) was tested. Which growth did it give?
**A.** The growth was -43.7% (active).

**Q.** `O=C(c1ccc(Cl)cc1)C(c1c[nH]c2ccccc12)c1c[nH]c2ccccc12` was tested. Which growth did it give?
**A.** Its growth is -26.2% (active).

**Q.** For `O=C(CNc1nc(-c2ccccc2)cs1)Nc1ccc(Br)cc1`, which growth is on record?
**A.** Its growth is -40.4% (active).

**Q.** Which growth does the source give for `CC(=O)c1c(N)c(C#N)cn1-c1ccc(Cl)cc1Cl` here?
**A.** The growth was 102%.

**Q.** With `O=C(Nc1cccc(-n2cnc3cc(-c4ccc(O)cc4)ccc32)c1)C1CC1` as the molecule, how does the growth read?
**A.** The growth was -16.7% (active).

**Q.** With `CCOc1ccccc1[C@H]1C(C(=O)c2ccc(Cl)cc2)C2(N[C@@H]1c1ccccc1)C(=O)Nc1ccccc12` (stereo not given in full) as the molecule, how does the growth read?
**A.** Its growth is -35.5% (active).

**Q.** `Cc1ccc(C(=O)Nc2cc(-c3ccncc3)cc(C(F)(F)F)c2)cc1C#Cc1cnc2cccnn12` was tested. Which growth did it give?
**A.** Its growth is 16.8%.

**Q.** With `CCOC(=O)CNC(=O)CN(Cc1ccccc1)C(=O)[C@@]1(C)CCC[C@]2(C)[C@H]3CC4C(C(C)C)=C[C@]3(CC[C@H]21)[C@@H]1C(=O)CCC(=O)[C@H]41` as the molecule, how does the growth read?
**A.** The growth was 2.73% (active).

**Q.** With `COc1cc2oc(-c3cccc(NC(=O)[C@H](CC(N)=O)NC(=O)OC(C)(C)C)c3)cc(=O)c2c(OC)c1OC` as the molecule, how does the growth read?
**A.** Its growth is 67.2%.

**Q.** `N#Cc1c(-c2ccccc2Cl)cc(-c2c[nH]c3ccccc23)[nH]c1=O` was tested. Which growth did it give?
**A.** Its growth is 68.4%.

**Q.** Which growth does the source give for `CC1[C@H]2[C@H](C[C@H]3[C@@H]4CC=C5c6sc(Nc7cccc(Cl)n7)nc6CC[C@]5(C)[C@H]4CC[C@@]32C)O[C@]12CC[C@@H](C)CO2` (stereo not given in full) here?
**A.** The growth was 45.4%.

**Q.** For `FC(F)(F)c1cc2c(Cl)ncnc2n1CCC1CCOCC1`, which growth is on record?
**A.** Its growth is -59.6% (active).

**Q.** `COCOc1ccc2c(=O)c(C)c(C(=O)N[C@@H](Cc3ccccc3)C(O)C(=O)NCCc3ccc(OC)cc3)oc2c1` (stereo not given in full) was tested. Which growth did it give?
**A.** Its growth is 102%.

**Q.** `CCCCCCCCCCCCCCCCCCCC(=O)NCCc1c[nH]c2ccc(O)cc12` was tested. Which growth did it give?
**A.** Its growth is 52.8%.

**Q.** For `CSc1ccccc1NC(=O)c1ccc2nn(/C(C#N)=C/c3ccccn3)nc2c1`, which growth is on record?
**A.** Its growth is -12.8% (active).

**Q.** How did the growth turn out when `COc1ccc(-c2nc3ccc(-c4nnc(SCC(=O)Nc5ccc(/C(C)=N\O)cc5)o4)cc3[nH]2)cc1` was run?
**A.** The growth was 77.6%.

**Q.** With `Cn1cc(-c2cc(N)n3nc(-c4c[nH]c5ccccc45)cc3n2)c2cccnc21` as the molecule, how does the growth read?
**A.** Its growth is -70.9% (active).

**Q.** With `CNS(=O)(=O)N1CCc2c(Br)c3c(c(OC)c2C1CCc1ccccc1)OCO3` (stereo not given) as the molecule, how does the growth read?
**A.** Its growth is -36.1% (active).

**Q.** With `N#Cc1c(-c2ccc(F)cc2)nc(SCc2ccccc2)nc1N1CCNCC1` as the molecule, how does the growth read?
**A.** Its growth is -14.7% (active).

**Q.** For `COc1ccc(-c2nc(Nc3ccccc3S(N)(=O)=O)c3ccccc3n2)cc1`, which growth is on record?
**A.** Its growth is 88.5%.

**Q.** `N#Cc1ccc(-c2nn(-c3ccc(C(=O)O)cc3)cc2CNc2cc(Cl)cc(C(F)(F)F)c2)cc1` was tested. Which growth did it give?
**A.** The growth was 7.71% (active).

**Q.** Which growth does the source give for `CC(=O)C1=C(C)NC(SCC(=O)Nc2ccc(S(=O)(=O)Nc3cc(C)on3)cc2)=NC1c1ccccc1` (stereo not given) here?
**A.** The growth was 100%.

**Q.** `COc1cc(/C=C/C(=O)c2cnn(-c3cc(=O)[nH]c4ccc(C)cc34)c2C)cc(OC)c1OC` was tested. Which growth did it give?
**A.** Its growth is -28.4% (active).

**Q.** How did the growth turn out when `Cc1ccc(C(=O)CSc2nc3ccc(C)cc3c(=O)n2-c2ccc(F)cc2)cc1` was run?
**A.** Its growth is 123%.

**Q.** For `COc1ccc(CN2[C@@H](C(=O)NCc3ccc(C(=O)NO)cc3)Cc3c([nH]c4ccccc34)[C@@H]2C)cc1`, which growth is on record?
**A.** The growth was -5.52% (active).

**Q.** `COc1cccc2nc(Nc3cccc(NC(=O)c4ccc(CN5CCN(C)CC5)c(C(F)(F)F)c4)c3)ccc12` was tested. Which growth did it give?
**A.** Its growth is -53.1% (active).

**Q.** For `COc1cc2c(c(OC)c1OC)C(=O)CC(c1cccc(NC(=O)c3cccc(NC(=O)[C@H](C)NC(=O)OC(C)(C)C)c3)c1)O2` (stereo not given in full), which growth is on record?
**A.** The growth was 71.2%.

**Q.** Which growth does the source give for `O=C(/C=C/c1ccc(-c2ccccc2)cc1)c1nc2ccccc2n1Cc1ccc(Br)cc1` here?
**A.** The growth was 35.3%.

**Q.** How did the growth turn out when `COc1ccc2c(c1)C(=O)N(C)C2C1c2c(cc3c(c2OC)OCO3)CCN1C` (stereo not given) was run?
**A.** The growth was -6.5% (active).

**Q.** Which growth does the source give for `CCN(CC)C(=O)N/C(N)=N/c1nc2ccccc2s1` here?
**A.** Its growth is 52.1%.

**Q.** `CC(C)c1ccc(C(=O)Nc2sc3c(c2C(N)=O)CCC(=O)C3=O)cc1` was tested. Which growth did it give?
**A.** Its growth is 96.9%.

**Q.** How did the growth turn out when `Cn1cc(-c2cc(N)n3nc(-c4c[nH]c5ccc(Cl)cc45)cc3n2)c2cc(Br)cnc21` was run?
**A.** Its growth is -60.4% (active).

**Q.** How did the growth turn out when `O=C(N/N=C/c1ccsc1)c1[nH]c2ccc(Br)cc2c1-c1ccccc1` was run?
**A.** Its growth is -33.7% (active).
